From PubChem BioAssay AID1069 (NMMLSC, 2008) come the findings set out here.

Unmarked numbers belong to inactive results.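 How the source made its calls: active means high combined rank on largest and smallest cell-count-weighted shift across three tests, rank score above 45, floors 50 and 25 (some results past the limit were not filed as active); inactive means the rest.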

The assay is described as follows: activators of LNCaP cell differentiation, retest, confirmation, side scatter shift, flow cytometry (AID 1069).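 Further: LNCaP human prostate cancer cells in low-serum medium with charcoal-stripped FBS; percent of cells with raised granularity gated so DMSO controls show 10%.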 Conditions: 4 d, at 100 µM, stronger effect = higher value.
In the case of `Cc1ccc(C)c(N2CCN(CCCNC(=O)Cn3cc4c(n3)CCC(C)C4)CC2)c1` (centres undefined), the side scatter shift was 20%.

On to `CCCS(=O)(=O)N1CCCC(C(=O)NCCCN2CCN(c3ccccc3F)CC2)C1` (centres undefined), for which the side scatter shift is 35.5%. Take `COC(=O)c1ccccc1S(=O)(=O)N(Cc1cc2cc3c(cc2[nH]c1=O)OCO3)C1CCCCC1`: the side scatter shift is 50%. Consider `COc1ccc2c(c1)CCc1c(C(=O)Nc3cc(C)n(Cc4ccc(Cl)cc4)n3)noc1-2`, for which the side scatter shift is 37.2%. The value for `Cc1oc(-c2ccccc2F)nc1CN1CCC(C(=O)NC2CCCCCCC2)CC1` was 16.7%. On to `CCOC(=O)C1CCN(S(=O)(=O)c2ccc(-c3nc4ccccc4s3)s2)CC1`, for which the side scatter shift was 25.7%. On to `Cc1ccccc1-c1nc(CN2CCC(C(=O)N3CCN(c4ccccn4)CC3)CC2)c(C)o1`, for which the side scatter shift was 24.7%.

For `COc1ccc(-n2nnnc2SCC(=O)c2ccc(O)c(O)c2)cc1`, the side scatter shift is 0%. With `COc1ccc(N2CCN(CCCNC(=O)C3CCCN(S(=O)(=O)c4cnc[nH]4)C3)CC2)cc1` (centres undefined), the side scatter shift was 32.3%. Take `CCOC(=O)c1c(NCc2ccc3c(c2)OCO3)c2ccccc2[nH]c1=O`: the side scatter shift was 12.8%. As for `COc1ccccc1CNC(=O)C1CCN(Cc2nc(-c3cccc(Cl)c3)oc2C)CC1`, the side scatter shift was 33.3%.

On to `CCOC(=O)N1CCC(NC(=O)c2cc3c(-c4ccc(OC)c(OC)c4)nn(C)c3s2)CC1`, for which the side scatter shift is 16.6%. For `CN(C)c1ccc(-c2nn3c(-c4ccc(Cl)cc4Cl)nnc3s2)cc1`, the side scatter shift is 50%. In the case of `CCOc1ccccc1NC(=O)CCC(=O)O` it was 6.7%.
